What all share (assay): NCI-60 one-dose screen, 48 h (100 = growth as untreated, 0 = no growth, -100 = all killed)
Holding throughout (settings): 10 µM unless noted

Test [1] relates to SR leukemia.
Test [2] deals with RPMI-8226 leukemia.
Test [3] deals with OVCAR-8 ovarian.
Test [4] deals with OVCAR-5 ovarian.
In test [5] the test system is OVCAR-4 ovarian.
Test [6] concerns SK-OV-3 ovarian.
Test [7] has as its system IGROV1 ovarian.
Test [8] relates to OVCAR-3 ovarian.
The subject of test [9] is HS 578T breast.
In test [10] the test system is NCI/ADR-RES ovarian.
In test [11] the test system is T-47D breast.
Test [12] concerns MDA-MB-435 melanoma.
The subject of test [13] is SW-620 colon.
Test [14] concerns MCF7 breast.
In test [15] the test system is HCT-116 colon.
Test [16] has as its system HCC-2998 colon.
For test [17], the system named is KM12 colon.
The subject of test [18] is BT-549 breast.

Growth data for nine compounds are collected here from PubChem BioAssay (NCI).

The panel holds about 83,000 compounds, 20% with a hit somewhere; the sample as a whole holds those more often.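 Cell lines were cultured in 96-well plates, exposed to a single compound concentration, and assessed for percent growth 48 hours later.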 A number with no mark means an inactive call. Active and inactive are the calls of the source. How the source made its calls: active means growth percent below 10; inactive means the rest.

With `N#Cc1c(-c2cccs2)cc(-c2cnccn2)nc1SCC(=O)c1ccc(F)cc1`, the growth in test [1] was 81.3%; in test [2], 97.7%; in test [3], 99.5%; in [4], 88%; in test [5], 76%; in test [6], 104%. Further, the growth in test [7] is 78.1%; in [8] it was 118%; in test [9] it was 94.2%; in test [10], 96.4%; in test [11] it was 106%; in test [12], 93.3%. Further, the growth in [13] is 96.7%; in test [14], 85.7%; in test [15], 96.6%; in [16], 117%; in [17], 99%.

`Cn1cc(CNc2nc3ccc(OC/C(=C/F)CN)cc3o2)ccc1=O`: the growth in test [1] is 117%; in test [2], 110%; in [3] it was 111%; in [4], 101%; in test [5] it was 106%; in test [6] it was 109%. The growth in [7] is 102%; in test [8] it was 112%; in [9] it was 103%; in [10], 102%; in test [11], 105%; in test [18] it was 99.8%. In addition, the growth in test [12] was 104%; in test [13], 107%; in test [14], 91.7%; in test [15], 103%; in [16] it was 99%; in test [17], 105%.

In the case of `O=S(=O)(NCCCNc1nccc(-n2cnc3ccccc32)n1)c1ccc(C(F)(F)F)cc1`, the growth in [1] is 75.4%; in [2] it was 69.7%; in [3] it was 82.5%; in [4], 96.3%; in [5], 66.7%; in [6], 92.5%. Further, the growth was 98.1% in test [7]; 96.8% in test [8]; 78.3% in [9]; 81.1% in [10]; 44.7% in [11]; 88.2% in [18]. In addition, the growth in [12] is 93.4%; in [13] it was 106%; in test [14], 83.4%; in [15], 75.9%; in [16] it was 112%; in test [17] it was 79.8%.

`N=c1c2cc(-c3ccccc3)oc2ncn1/N=C/c1ccc(Cl)cc1`: the growth is 35.3% in test [1]; 80.9% in [2]; 95.7% in [3]; 51.7% in test [4]; 17.1% in test [5]; 99.7% in test [6]. The growth is 53.5% in [7]; 6.82% (active) in test [8]; 81.7% in [9]; 49.6% in test [10]; 81% in test [11]; 105% in test [18]. In addition, the growth in [12] was 72.6%; in test [13], 29.5%; in test [14] it was 70.8%; in test [15], 66.6%; in test [16], 102%; in test [17], 31%.

Regarding `COC[C@]12CCC(C)(C)C[C@H]1C1=CC[C@@H]3[C@@]4(C)CCCNC(C)(C)[C@@H]4CC[C@@]3(C)[C@]1(C)CC2`, the growth in test [1] is -55% (active); in [2], -34.8% (active); in test [3], 52.2%; in [4] it was 5.67% (active); in test [5], -18.9% (active); in test [6] it was 75.9%. Further, the growth in test [7] is -54.4% (active); in test [8], -46.9% (active); in test [9], -44.6% (active); in [10] it was -88% (active); in test [11], 28.8%; in [12] it was -76.3% (active). Also, the growth in test [13] is -61.6% (active); in test [14], -71% (active); in test [15], -89.6% (active); in test [16], -91.2% (active); in [17], -25.6% (active).

`O=C1[C@H]2Cc3c([nH]c4ccccc34)[C@@H](c3ccc(Br)cc3)N2C(=O)CN1C1CCN(CC2CCCCC2)CC1`: the growth in test [1] was -67.6% (active); in test [2] it was -35% (active); in test [3], -48.5% (active); in test [4] it was -84.6% (active); in test [5] it was -64% (active); in test [6], 64.7%. The growth in test [7] was -82.2% (active); in test [8], -90% (active); in test [9], -56.4% (active); in test [10], -83.8% (active); in test [11], 44.7%; in test [18] it was -3.47% (active). Moreover, the growth in test [12] is -88% (active); in test [13], -83.4% (active); in test [14], -99.1% (active); in [15] it was -93.2% (active); in test [16], -98.8% (active); in [17], -90.1% (active).

`NC/C(=C/F)COc1ccc2nc(NCc3cccnc3)oc2c1`: the growth in [1] was 101%; in [2], 120%; in test [3], 102%; in test [4] it was 113%; in [5], 86.6%; in [6], 110%. Moreover, the growth is 86.4% in test [7]; 122% in test [8]; 99.5% in [9]; 111% in test [10]; 103% in [11]; 102% in test [12]. Also, the growth in test [13] is 96.7%; in test [14] it was 89.3%; in [15] it was 96.4%; in test [16] it was 117%; in [17] it was 103%.

For `CC(=O)N(C)C1CCc2c(sc(NC(=O)c3ccc(C(C)(C)C)cc3)c2C(N)=O)C1` (centres undefined), the growth in [1] is 9.43% (active); in test [2], 81.2%; in test [3] it was 73.8%; in [4] it was 78.9%; in test [5] it was 41.7%; in test [6] it was 108%. Moreover, the growth is 100% in [7]; 83.7% in [8]; 38.9% in test [9]; 79.6% in [10]; 74% in test [11]; 88.2% in test [18]. For the same compound, the growth was 83.7% in test [12]; 58.2% in test [13]; 59.8% in test [14]; 65.1% in [15]; 108% in test [16]; 64.9% in test [17].

In the case of `C=C(C)[C@@H]1CC[C@]2(C(=O)NCCCCCN(CCC#N)CCC#N)CC[C@]3(C)[C@H](CC[C@@H]4[C@@]5(C)CCC(=O)C(C)(C)[C@@H]5CC[C@]43C)[C@@H]12`, the growth was 80.4% in test [1]; 79.7% in test [2]; 106% in test [3]; 96.2% in test [4]; 86% in test [5]; 118% in test [6]. The growth in test [7] was 97.6%; in test [8], 111%; in test [9], 103%; in test [10], 108%; in [11], 106%; in [18], 92.9%. For the same compound, the growth in test [12] is 99.7%; in [13] it was 97.4%; in test [14], 86.2%; in test [15], 95.5%; in [16], 110%; in [17] it was 101%.
